Laboratory results: PubChem BioAssay (NCATS)
Values joined by “and” are separate entries in the source; they are usually repeats but may differ in a detail not shown here. Equal entries are not always repeated. Results filed as inconclusive are left out. A call without a number means that no potency is given here. Unmarked numbers belong to inactive results. Active and inactive are the calls of the source. Calls follow the shape of the dose curve; as a rule, active = well fitted inhibition curve with a large enough effect; inconclusive = small, poorly fitted or top-dose-only effect; inactive = flat fitted curve, though single readings scatter.

Columns and labels:
CRL-7250 [1] = assay: Cytotoxic Profiling of Annotated Libraries Using Quantitative High-Throughput Screening (AID 1296008); conditions: Five cell lines viability, CellTiter-Glo ATP luminescence, 48-72 h; max response: active compounds read low
In short: (§1)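 Cells exposed to compounds for 48 or 72 hr at 37 degrees Celsius. Viability read as ATP-coupled luminescence with CellTiter-Glo after 10 min at room temperature.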

HaCat [2] = assay: as above; conditions: Five cell lines viability, CellTiter-Glo ATP luminescence, 48-72 h; max response: active compounds read low
In short: as §1

KB-3-1 = assay: as above; conditions: Five cell lines viability, CellTiter-Glo ATP luminescence, 48-72 h; max response: active compounds read low
In short: as §1

NIH3T3 [3] = assay: as above; conditions: Five cell lines viability, CellTiter-Glo ATP luminescence, 48-72 h; max response: active compounds read low
In short: as §1

MCC-13 = assay: qHTS assay to identify novel small-molecules to repurpose for Merkel cell carcinoma treatment (AID 1296009); conditions: MCC and control cell lines, CellTiter-Glo viability, 72 h; series mostly up to 46 µM
In short: (§2)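 Dose-response viability screen; 72 hr exposure at 37 degree celsius; CellTiter-Glo added, 10 min room temperature, luminescence read; RLUs scaled between no-cell and DMSO wells.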

MCC-26 = assay: as above; conditions: MCC and control cell lines, CellTiter-Glo viability, 72 h; series mostly up to 46 µM
In short: as §2

MKL-1 = assay: as above; conditions: MCC and control cell lines, CellTiter-Glo viability, 72 h; series mostly up to 46 µM
In short: as §2

MKL-2 = assay: as above; conditions: MCC and control cell lines, CellTiter-Glo viability, 72 h; series mostly up to 46 µM
In short: as §2

UISO = assay: as above; conditions: MCC and control cell lines, CellTiter-Glo viability, 72 h; series mostly up to 46 µM
In short: as §2

HEK293 = assay: Cytotoxic Profiling of Annotated Libraries Using Quantitative High-Throughput Screening (AID 1296008); conditions: Five cell lines viability, CellTiter-Glo ATP luminescence, 48-72 h; max response: active compounds read low
In short: as §1

SC27B = assay: qHTS profiling for inhibitors of Plasmodium falciparum proliferation (AID 504749); conditions: P. falciparum in erythrocytes, SYBR Green DNA, 72 h; series mostly up to 28.7 µM
In short: (§3)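 Each compound contacts P. falciparum-infected red blood cells for 72 h at 37 C; lysis buffer (Tris, EDTA, saponin, Triton X, SYBR Green I) is added and fluorescence measured next morning; values normalized to controls.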

TAB109 = assay: as above; conditions: P. falciparum in erythrocytes, SYBR Green DNA, 72 h; series mostly up to 28.7 µM
In short: as §3

W2 = assay: as above; conditions: P. falciparum in erythrocytes, SYBR Green DNA, 72 h; series mostly up to 28.7 µM
In short: as §3

HACAT [4] = assay: qHTS assay to identify novel small-molecules to repurpose for Merkel cell carcinoma treatment (AID 1296009); conditions: MCC and control cell lines, CellTiter-Glo viability, 72 h; at 44.8 µM (top of the series) unless noted
In short: as §2

NIH3T3 [5] = assay: as above; conditions: MCC and control cell lines, CellTiter-Glo viability, 72 h; at 44.8 µM (top of the series) unless noted
In short: as §2

CRL-7250 [6] = assay: as above; conditions: MCC and control cell lines, CellTiter-Glo viability, 72 h; at 44.8 µM (top of the series) unless noted
In short: as §2

HEK293T = assay: as above; conditions: MCC and control cell lines, CellTiter-Glo viability, 72 h; at 44.8 µM (top of the series) unless noted
In short: as §2

PC49 = assay: qHTS profiling for inhibitors of Plasmodium falciparum proliferation (AID 504749); conditions: P. falciparum in erythrocytes, SYBR Green DNA, 72 h; series mostly up to 28.7 µM
In short: as §3

TAB113 = assay: as above; conditions: P. falciparum in erythrocytes, SYBR Green DNA, 72 h; series mostly up to 28.7 µM
In short: as §3

TAB165 = assay: as above; conditions: P. falciparum in erythrocytes, SYBR Green DNA, 72 h; series mostly up to 28.7 µM
In short: as §3
Also: nearly all actives have a fitted effect of over 60% in size.
Potency is read from the fitted curve at half-maximal effect.

Compound Nc1c(Cl)c(Cl)c(Cl)c(Cl)c1Cl has a max response (CRL-7250 [1]) of -6.12%, a max response (HaCat [2]) of -3.9% and a max response (KB-3-1) of -13%. For the same compound, the max response (NIH3T3 [3]) was 2.9%, the Potency (MCC-13) was “inactive” and the Potency (MCC-26) was “inactive”. For the same compound, the Potency (MKL-1) was “inactive”, the Potency (MKL-2) was “inactive” and the Potency (UISO) was “inactive”.

In the case of C[C@@H]1CC[C@@]2(OC1)O[C@H]1C[C@H]3[C@@H]4CC=C5C[C@@H](O[C@@H]6O[C@H](CO)[C@@H](O[C@@H]7O[C@@H](C)[C@H](O)[C@@H](O)[C@@H]7O)[C@H](O)[C@@H]6O[C@@H]6O[C@@H](C)[C@H](O)[C@@H](O)[C@@H]6O)CC[C@]5(C)[C@@H]4CC[C@]3(C)[C@@H]1[C@H]2C, the Potency (CRL-7250 [1]) is reported as 9.35 µM (active), the Potency (HEK293) is reported as 3.72 µM (active) and the Potency (KB-3-1) is reported as 8.33 µM (active). For the same compound, the Potency (NIH3T3 [3]) was 13.2 µM (active), the Potency (MCC-26) was 10.5 µM (active) and the Potency (MKL-2) was 6.62 µM (active).

COC(C)(C)CCCC(C)C/C=C/C(C)=C/C(=O)OC(C)C (stereo not drawn) was tested, and the Potency (SC27B) was “inactive”, the Potency (TAB109) was “inactive” and the Potency (W2) was 10.7 µM (active). For the same compound, the max response (CRL-7250 [1]) was 1.51%, the outcome (HaCat [2]) was “inactive” and the max response (KB-3-1) was 3.28%. For the same compound, the outcome (NIH3T3 [3]) was “inactive”, the outcome (HACAT [4]) was “inactive” and the Potency (MCC-13) was “inactive”. The Potency (MCC-26) was “inactive”, the Potency (MKL-1) was “inactive” and the Potency (MKL-2) was “inactive”. The outcome (NIH3T3 [5]) was “inactive” and the Potency (UISO) was “inactive”.

In the case of O=C(N[C@H]1CN2CCC1CC2)c1ccc(Cl)cc1, the outcome (CRL-7250 [1]) is reported as “inactive”, the outcome (HaCat [2]) is reported as “inactive” and the outcome (KB-3-1) is reported as “inactive”. For the same compound, the max response (NIH3T3 [3]) was -6.97%, the outcome (NIH3T3 [3]) was “inactive” and the outcome (CRL-7250 [6]) was “inactive”. For the same compound, the outcome (HACAT [4]) was “inactive”, the outcome (HEK293T) was “inactive” and the Potency (MCC-13) was “inactive”. The Potency (MCC-26) was “inactive”, the Potency (MKL-1) was “inactive” and the Potency (MKL-2) was “inactive”. The outcome (NIH3T3 [5]) was “inactive” and the Potency (UISO) was “inactive”.

For CC(C)(O)C=CC(=O)[C@](C)(O)[C@H]1[C@H](O)C[C@]2(C)[C@@H]3CC=C4[C@@H](C=C(O)C(=O)C4(C)C)[C@]3(C)C(=O)C[C@@]12C, the Potency (CRL-7250 [1]) was 0.418 µM (active), the Potency (HEK293) was 1.87 µM (active) and the Potency (KB-3-1) was 0.132 µM (active). For the same compound, the Potency (NIH3T3 [3]) was 2.96 µM (active), the Potency (MCC-13) was 0.264 µM (active) and the Potency (MKL-1) was 0.0662 µM (active). For the same compound, the Potency (MKL-2) was 0.0372 µM (active) and the Potency (UISO) was 0.166 µM (active).

For CCN(CC)C(=O)c1ccc(C2=CC3(CCNCC3)Oc3cccc(O)c32)cc1, the max response (CRL-7250 [1]) was 3.09% and -1.02%, the max response (HaCat [2]) was -0.307% and the outcome (HaCat [2]) was “inactive”. The max response (KB-3-1) was 5.76% and 9.58%, the max response (NIH3T3 [3]) was 0.128% and the outcome (NIH3T3 [3]) was “inactive”. The outcome (HACAT [4]) was “inactive”, the Potency (MCC-13) was “inactive” and the Potency (MCC-26) was “inactive”. For the same compound, the Potency (MKL-1) was “inactive”, the Potency (MKL-2) was “inactive” and the outcome (NIH3T3 [5]) was “inactive”. For the same compound, the Potency (UISO) was “inactive”.

Work on CC(Cc1ccc(O)cc1)NCC(O)c1cc(O)cc(O)c1 (stereo not drawn) yielded a max response (CRL-7250 [1]) of 3.52%, a max response (HaCat [2]) of -18.5% and a max response (KB-3-1) of 6.39%. For the same compound, the max response (NIH3T3 [3]) was -6.43%, the Potency (MCC-13) was “inactive” and the Potency (MCC-26) was “inactive”. The Potency (MKL-1) was “inactive”, the Potency (MKL-2) was “inactive” and the Potency (UISO) was “inactive”.

O=S(=O)(O)C(F)(F)C(F)(F)C(F)(F)C(F)(F)C(F)(F)C(F)(F)C(F)(F)C(F)(F)F showed a max response (CRL-7250 [1]) of -8.73%, a max response (HaCat [2]) of 0.89% and a max response (KB-3-1) of -10.5%. The outcome (NIH3T3 [3]) was “inactive”, the Potency (MCC-13) was “inactive” and the Potency (MCC-26) was “inactive”. The Potency (MKL-1) was “inactive”, the outcome (NIH3T3 [5]) was “inactive [at 92 µM]” and the Potency (UISO) was “inactive”.

In the case of CC[N+]1(CCOC(=O)C(O)(c2ccccc2)c2ccccc2)CCCCC1, the Potency (PC49) is reported as “inactive”, the Potency (SC27B) is reported as “inactive” and the Potency (TAB113) is reported as “inactive”. The Potency (W2) was “inactive”, the max response (CRL-7250 [1]) was -4.52% and the outcome (HaCat [2]) was “inactive”. The max response (KB-3-1) was 1.27%, the outcome (NIH3T3 [3]) was “inactive” and the outcome (HACAT [4]) was “inactive”. The outcome (HEK293T) was “inactive”, the Potency (MCC-13) was “inactive” and the Potency (MCC-26) was “inactive”. For the same compound, the Potency (MKL-1) was “inactive”, the Potency (MKL-2) was “inactive” and the outcome (NIH3T3 [5]) was “inactive”. For the same compound, the Potency (UISO) was “inactive”.

For CCCCCCCCCC(CC)c1ccc(S(=O)(=O)O)cc1 (stereo not drawn), the Potency (PC49) was “inactive”, the Potency (SC27B) was “inactive” and the Potency (TAB109) was “inactive”. For the same compound, the Potency (TAB113) was “inactive”, the Potency (TAB165) was “inactive” and the Potency (W2) was “inactive”. For the same compound, the max response (CRL-7250 [1]) was -1.12%, the outcome (HaCat [2]) was “inactive” and the max response (KB-3-1) was -1.21% and -21.2%. For the same compound, the max response (NIH3T3 [3]) was -1.31%, the outcome (HACAT [4]) was “inactive [at 92 µM]” and the Potency (MCC-13) was “inactive”. For the same compound, the Potency (MCC-26) was “inactive”, the Potency (MKL-1) was “inactive” and the Potency (MKL-2) was “inactive”. For the same compound, the Potency (UISO) was “inactive”.

With CC1=C(O)C(=O)C=C2C1=CC=C1[C@@]2(C)CC[C@@]2(C)[C@@H]3C[C@](C)(C(=O)O)CC[C@]3(C)CC[C@]12C the Potency (HEK293) was 1.48 µM (active), the Potency (HaCat [2]) was 2.64 µM (active) and the Potency (KB-3-1) was 2.96 µM (active). For the same compound, the Potency (NIH3T3 [3]) was 3.32 µM (active), the Potency (MCC-13) was 4.18 µM (active) and the Potency (UISO) was 3.72 µM (active).

For CC=C(C)C(=O)N[C@@H](c1ccccc1)[C@@H](O)C(=O)O[C@H]1C[C@@]2(O)[C@@H](OC(=O)c3ccccc3)[C@@H]3[C@]4(OC(C)=O)CO[C@@H]4C[C@H](O)[C@@]3(C)C(=O)[C@H](OC(C)=O)C(=C1C)C2(C)C, the max response (HEK293) was -78.1%, the Potency (KB-3-1) was 0.001 µM (active) and the Potency (MKL-1) was “inactive”. The Potency (MKL-2) was “inactive”.

C=C[C@@H]1CN2CCC1C[C@H]2[C@H](O)c1ccnc2ccccc12 (stereo partly drawn) was tested, and the outcome (CRL-7250 [1]) was “inactive”, the max response (NIH3T3 [3]) was -22.5% and the outcome (CRL-7250 [6]) was “inactive”. For the same compound, the Potency (MCC-13) was “inactive”, the Potency (MCC-26) was “inactive” and the Potency (MKL-1) was “inactive”. The Potency (MKL-2) was “inactive” and the Potency (UISO) was “inactive”.

For COc1ccc(C(=O)c2c(C)n(CCN3CCOCC3)c3cc(I)ccc23)cc1, the max response (CRL-7250 [1]) was 4.04%, the outcome (HaCat [2]) was “inactive” and the outcome (NIH3T3 [3]) was “inactive”. For the same compound, the outcome (HACAT [4]) was “inactive”, the Potency (MCC-13) was “inactive” and the Potency (MCC-26) was “inactive”. For the same compound, the Potency (MKL-2) was 1.48 µM (active) and the outcome (NIH3T3 [5]) was “inactive”.

With CC=C(C)C(=O)O[C@H]1C(C)=C2[C@@H]3OC(=O)[C@@](C)(O)[C@@]3(O)[C@@H](OC(=O)CCC)C[C@](C)(OC(C)=O)[C@@H]2[C@@H]1OC(=O)CCCCCCC the Potency (CRL-7250 [1]) was 0.148 µM (active), the Potency (HaCat [2]) was 8.33 µM (active) and the Potency (NIH3T3 [3]) was 0.0187 µM (active). The Potency (MCC-13) was 1.87 µM (active), the Potency (MCC-26) was 1.32 µM (active) and the Potency (MKL-1) was 11.8 µM (active). For the same compound, the Potency (MKL-2) was 3.72 µM (active) and the Potency (UISO) was 0.235 µM (active).
